From PubChem BioAssay (NCI)
Where “and” joins values, the source holds several entries; their conditions need not be identical. Equal values may be shown once. Compounds without any hit were thinned out: in the full panel of roughly 79,000, 15% have a hit. Unmarked numbers belong to inactive results. Calls of active or inactive are those of the source. Cut-off read from the data, not from the text of the source: active = growth inhibition above about 70%; inactive = the rest.

Experiment: NCI Yeast Anticancer Drug Screen. Data for the mlh1 rad18 strain (AID 175)
Conditions: S. cerevisiae mlh1 rad18 strain growth inhibition; at 50.0 µM; hits give high values
Method in brief: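 Test agents were incubated with a yeast strain of defined genotype (DNA damage repair defect). Inhibition of growth was derived by comparison with vehicle-exposed cultures.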

Row | Structure (SMILES) | growth inhibition
1 | Cc1[nH]nc(-c2cccnc2)c1N=NN1CCOCC1 | 98% (active)
2 | CC1CCC2(CC1)NC1=C(CC(C)CC1)C1=C2CC(C)CC1 (centres undefined) | 10.4%
3 | CN(C)CC(CN1CCCC1)C(=O)c1ccccc1 (centres undefined) | 75.2% (active)
4 | COc1ccc(/C(Cl)=C(/c2ccc(O)cc2)c2ccc(OCCN(C)C)cc2)cc1 | 88.8% (active)
5 | CCCCCC(Oc1ccc(Cl)cc1)C(=O)O (centres undefined) | 83.2% (active)
6 | N#CSC#CCCC#CSC#N | 88.9% (active)
7 | COc1cc2c(c(C3C(=O)N(C)c4ccc(Br)cc43)c1OC)OCO2 (centres undefined) | 8.55%
8 | c1ccc(-c2cc(CN3CCOCC3)c(-c3ccccc3)o2)cc1 | 54.1%
9 | CC(=O)Nc1c([N+](=O)[O-])cc2c3c(cccc13)C=C2 | 67.8%
10 | CCOc1nc(N)nc(C)c1N=Nc1ccc(Br)cc1 | 35.1%
11 | C=CC1(NC(=O)c2ccccc2)CCC(C(C)(C)C)CC1 (centres undefined) | 40.4%
12 | Cc1cccc2ccc3cc(CC(=O)O)c4cccc(C)c4c3c12 | 99.7% (active)
13 | CC(=O)OC1COC(SC(=N)N)C(OC(C)=O)C1OC(C)=O (centres undefined) | 22.6% and 29.1% and 4.55%
14 | CCCCSc1nc2c([nH]1)c(=S)n(C)c(=S)n2C | 81.2% (active)
15 | COC(=O)c1ccccc1CC(Cc1ccc2c(c1)CCC2)C(=O)OC (centres undefined) | 4.25%
16 | CCC(C)Sc1nc2c([nH]1)c(=S)n(C)c(=O)n2C (centres undefined) | 95.2% (active)
17 | O=S(=O)(c1ccc(NC(=S)NCc2ccncc2)cc1)N1CCCCC1 | 6.9%
18 | Nc1ccc(S(=O)(=O)O)c2ccccc12 | -12.8% and -40% and 8.1%
19 | CC12C(=O)OC(=O)C1C1c3ccccc3C2c2ccccc21 (centres undefined) | 88% (active)
20 | CSc1ccccc1C(=O)O | -7.45% and -1.95% and -8.9%

Row | Structure (SMILES) | growth inhibition
21 | CCOC(=O)C(F)C(Br)C(=O)OCC (centres undefined) | 90% (active)
22 | CCCCCCCCCCCCCCCCC/C=N\NC(=O)CCCC(=O)N/N=C/CCCCCCCCCCCCCCCCC | 98.3% (active)
23 | CC(C(=O)NN)C(O)C(C)(C)O (centres undefined) | 6.05%
24 | COC(=O)C1C2CC3c4[nH]c5cc(OC)c(Br)cc5c4CCN3CC2CC(OC(=O)c2cc(OC)c(OC)c(OC)c2)C1OC (centres undefined) | 86.6% (active)
25 | OCC(O)C(O)C(O)C(O)CNCC(O)C(O)C(O)C(O)CO (centres undefined) | 17.4% and 21% and 20.8%
26 | CCCN(CCC)C(=S)N/N=C/c1cccc(C)n1 | 89.7% (active)
27 | Cc1cccc2c1Oc1ccccc1C2N1C(=O)/C(=C/c2cccs2)SC1=S (centres undefined) | 42.4%
28 | COc1ccc(OC(C)=O)c2c1CCC=CC2=O | 74% (active)
29 | Cc1ccc(S(=O)(=O)OCC(O)C(O)COS(=O)(=O)c2ccc(C)cc2)cc1 (centres undefined) | 26.1% and -1.9% and -2.9%
30 | COC(=O)CSc1nc2[nH]c(SC)c(C(N)=O)c2c(=O)n1-c1ccccc1 | 9.8%
31 | NCC(=O)NC(CO)C(=O)O (centres undefined) | -3.35% and -12.8% and -9.4%
32 | O=C(Nc1ccc(Cl)c(Cl)c1Cl)Oc1c(Cl)c(Cl)c(Cl)c(Cl)c1Cl | 99.5% (active)
33 | COC1OC2COC(c3ccccc3)OC2C(O)C1O (centres undefined) | -3.15% and -3.95% and 9.8%
34 | COc1ccc(CCCC(=O)O)c2c(OC)cccc12 | 78.3% (active)
35 | FC(F)(F)c1ccc(Nc2ccc(C(F)(F)F)cc2)cc1 | 99.8% (active)
36 | O=C(c1ccccc1)C(Br)CCCC(Br)C(=O)c1ccccc1 (centres undefined) | 95.5% (active)
37 | CC1(C)c2ccccc2Cc2cc3ccccc3nc21 | 83.2% (active)
38 | OC(c1ccccc1)C(O)c1ccccc1 (centres undefined) | 20.1% and 11.9% and 2.4%
39 | COc1ccc2c(c1)[n+]([O-])c(-c1ccc(Cl)c(Cl)c1)c(N)[n+]2[O-] | 99.4% (active)
